Assay results taken from PubChem BioAssay (EPA / NIEHS).
The source made the active and inactive calls. Rule for the calls: active = hit-call score of the fitted dose curve at least 0.9, where 1 is the maximum; inactive = score below 0.9.

Columns and labels:
Conditions in all cases: mRNA level, 48 h; actives raise or lower the signal
[1] = read-out: ABC Transporter (ABCB11), ABCB11 (gene 8647); assay: LTEA_HepaRG_ABCB11: Life Technologies and Expression Analysis (LTEA) Assay for ABC Transporter (ABCB11) using HepaRG (AID 2283463)
How it was run: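 Using HepaRG cultures held in 0.5% DMSO, chemicals were tested at half-log dilutions from 100 uM for 48 h. Induction or suppression of ABCB11 mRNA, normalized to ACTB, GAPDH and POLR2A, was fitted bidirectionally against vehicle.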

[2] = read-out: ABC Transporter (ABCC2), ABCC2 (gene 1244); assay: LTEA_HepaRG_ABCC2: Life Technologies and Expression Analysis (LTEA) Assay for ABC Transporter (ABCC2) using HepaRG (AID 2283464)
How it was run: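 HepaRG cells were plated 48 h, switched to serum-free induction medium, then exposed in duplicate for 48 h to 8 concentrations (top 100 uM, half-log steps, 0.5% DMSO). ABCC2 mRNA was measured by qRT-PCR normalized to ACTB/GAPDH/POLR2A; bidirectional fitting versus DMSO.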

[3] = read-out: Broad substrate specificity ATP-binding cassette transporter ABCG2 (Homo sapiens) (UniProt Q9UNQ0); assay: LTEA_HepaRG_ABCG2: Life Technologies and Expression Analysis (LTEA) Assay for ABC Transporter (ABCG2) using HepaRG (AID 2283465)
How it was run: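 Gene expression of ABCG2 in HepaRG liver cells is quantified by qRT-PCR following 48 h exposure across an eight-point series topping at 100 uM. Values come from bidirectional fitting relative to DMSO vehicle.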

[4] = read-out: ATP-citrate lyase (ACLY), ACLY (gene 47); assay: LTEA_HepaRG_ACLY: Life Technologies and Expression Analysis (LTEA) Assay for ATP-citrate lyase (ACLY) using HepaRG (AID 2283466)
How it was run: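 ACLY expression changes in human HepaRG liver cells are quantified by qRT-PCR after 48 h exposure to test chemicals (maximum 100 uM, half-log steps). Values are fitted in both directions relative to 0.5% DMSO vehicle.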

[5] = read-out: Peroxisomal acyl-coenzyme A oxidase 1 (ACOX1) gene, ACOX1 (gene 51); assay: LTEA_HepaRG_ACOX1: Life Technologies and Expression Analysis (LTEA) Assay for Peroxisomal acyl-coenzyme A oxidase 1 (ACOX1) gene using HepaRG (AID 2283467)
How it was run: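 Human HepaRG hepatic cultures, 48 h treatment with test chemicals up to 100 uM. ACOX1 expression read by qRT-PCR relative to 0.5% DMSO vehicle.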

[6] = read-out: Alkaline Phosphatase, Placental (ALPP) gene, ALPP (gene 250); assay: LTEA_HepaRG_ALPP: Life Technologies and Expression Analysis (LTEA) Assay for Alkaline Phosphatase, Placental (ALPP) gene using HepaRG (AID 2283468)
How it was run: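 Differentiated human HepaRG cells were plated and cultured 48 h, then exposed in duplicate for 48 h in serum-free induction medium to eight half-log concentrations from 100 uM in 0.5% DMSO. ALPP mRNA was measured by TaqMan qRT-PCR, normalized to ACTB, GAPDH, POLR2A.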

[7] = read-out: Bcl-2 (BAD) gene, BAD (gene 572); assay: LTEA_HepaRG_BAD: Life Technologies and Expression Analysis (LTEA) Assay for Bcl-2 (BAD) gene using HepaRG (AID 2283469)
How it was run: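 Activity values reflect up- or down-regulation of BAD mRNA in human HepaRG hepatic cells treated 48 h in serum-free medium, with eight-point half-log dosing capped at 100 uM and 0.5% DMSO vehicle.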

[8] = read-out: Bcl-2 (BAX) gene, BAX (gene 581); assay: LTEA_HepaRG_BAX: Life Technologies and Expression Analysis (LTEA) Assay for Bcl-2 (BAX) gene using HepaRG (AID 2283470)
How it was run: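 qRT-PCR read-out of BAX mRNA, normalized to three housekeeping genes, after 48 h chemical exposure of human HepaRG cells in serum-free induction medium; eight-point half-log series, top 100 uM, 0.5% DMSO vehicle; bidirectional fit versus DMSO.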

[9] = read-out: adenosine kinase (ADK) gene, ADK (gene 132); assay: LTEA_HepaRG_ADK: Life Technologies and Expression Analysis (LTEA) Assay for adenosine kinase (ADK) gene using HepaRG (AID 2283471)
How it was run: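 Differentiated HepaRG cells dosed 48 h in serum-free induction medium, 0.5% DMSO vehicle, eight half-log concentrations from 100 uM, in duplicate. ADK mRNA by TaqMan qRT-PCR normalised to ACTB, GAPDH, POLR2A; bidirectional fit versus DMSO.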

[10] = read-out: Alpha-fetoprotein (AFP) gene, AFP (gene 174); assay: LTEA_HepaRG_AFP: Life Technologies and Expression Analysis (LTEA) Assay for Alpha-fetoprotein (AFP) gene using HepaRG (AID 2283472)
How it was run: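 qRT-PCR (Fluidigm TaqMan) readout of AFP transcript, normalized to three housekeeping genes, fitted bidirectionally against 0.5% DMSO baseline. HepaRG cells received chemicals for 48 h in serum-free induction medium, top concentration 100 uM, half-log steps.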

[11] = read-out: BCL2L11 (gene 10018); assay: LTEA_HepaRG_BCL2L11: Life Technologies and Expression Analysis (LTEA) Assay for Bcl-2 (BCL2L11) gene using HepaRG (AID 2283473)
How it was run: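 Differentiated human HepaRG cells in serum-free induction medium were exposed in duplicate for 48 h to eight concentrations (top 100 uM, half-log steps, 0.5% DMSO). BCL2L11 mRNA was quantified by TaqMan qRT-PCR, normalized to ACTB/GAPDH/POLR2A, bidirectional fit versus DMSO.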

[12] = read-out: Apolipoprotein A-V (APOA5) gene, APOA5 (gene 116519); assay: LTEA_HepaRG_APOA5: Life Technologies and Expression Analysis (LTEA) Assay for Apolipoprotein A-V (APOA5) gene using HepaRG (AID 2283474)
How it was run: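 Differentiated human HepaRG cells were exposed in duplicate for 48 h to eight half-log concentrations from 100 uM in 0.5% DMSO. APOA5 mRNA was quantified by TaqMan qRT-PCR, normalized to ACTB, GAPDH and POLR2A, and fitted bidirectionally against DMSO.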

[13] = read-out: Apoptosis regulator Bcl-2 (Homo sapiens) (UniProt P10415); assay: LTEA_HepaRG_BCL2: Life Technologies and Expression Analysis (LTEA) Assay for Bcl-2 gene using HepaRG (AID 2283475)
How it was run: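 qRT-PCR read-out (Fluidigm TaqMan) of BCL2 transcript, normalised to three housekeeping genes, after 48 h chemical exposure of HepaRG cells; 8-point half-log series, top 100 uM, 0.5% DMSO vehicle. Gain or loss of signal fitted relative to DMSO baseline.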

[14] = read-out: Bcl-2 (BID) gene, BID (gene 637); assay: LTEA_HepaRG_BID: Life Technologies and Expression Analysis (LTEA) Assay for Bcl-2 (BID) gene using HepaRG (AID 2283476)
How it was run: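 HepaRG, 48 h exposure, 8-pt half-log series, top 100 uM, 0.5% DMSO vehicle, duplicates. Readout: BID mRNA by TaqMan qRT-PCR; housekeeping-normalized; bidirectional curve fit vs DMSO baseline.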

[15] = read-out: Caspase-3 (Homo sapiens) (UniProt P42574); assay: LTEA_HepaRG_CASP3: Life Technologies and Expression Analysis (LTEA) Assay for cysteine-aspartic acid protease (CASP3) using HepaRG (AID 2283477)
How it was run: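 Differentiated human HepaRG cells in serum-free induction medium were exposed 48 h to 8-point half-log concentrations from 100 uM (0.5% DMSO vehicle). CASP3 mRNA was measured by qRT-PCR, normalised to ACTB, GAPDH and POLR2A, with bidirectional fitting against DMSO.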

[16] = read-out: Cytochrome P450 (CYP24A1), CYP24A1 (gene 1591); assay: LTEA_HepaRG_CYP24A1: Life Technologies and Expression Analysis (LTEA) Assay for Cytochrome P450 (CYP24A1) using HepaRG (AID 2283478)
How it was run: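 Differentiated HepaRG cells, pre-cultured 48 h, were exposed in duplicate for 48 h in serum-free induction medium to 8 half-log concentrations (top 100 uM, 0.5% DMSO). CYP24A1 mRNA was quantified by TaqMan qRT-PCR, normalized to ACTB/GAPDH/POLR2A, fitted bidirectionally versus DMSO.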

[17] = read-out: Cytochrome P450 (CYP1A2), CYP1A2 (gene 1544); assay: LTEA_HepaRG_CYP1A2: Life Technologies and Expression Analysis (LTEA) Assay for Cytochrome P450 (CYP1A2) using HepaRG (AID 2283479)
How it was run: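 Differentiated human HepaRG cells in serum-free induction medium were exposed in duplicate for 48 h to 8-point half-log concentrations up to 100 uM in 0.5% DMSO. CYP1A2 mRNA measured by qRT-PCR, normalized to ACTB, GAPDH, POLR2A; bidirectional fit vs DMSO.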

[18] = read-out: cysteine-aspartic acid protease (CASP8), CASP8 (gene 841); assay: LTEA_HepaRG_CASP8: Life Technologies and Expression Analysis (LTEA) Assay for cysteine-aspartic acid protease (CASP8) using HepaRG (AID 2283480)
How it was run: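 Concentration-response in duplicate up to 100 uM (half-log steps, 0.5% DMSO) on differentiated HepaRG cultures for 48 h. Expression change of CASP8 mRNA is determined by TaqMan qRT-PCR with housekeeping-gene normalization.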

[19] = read-out: Cytochrome P450 (CYP2B6), CYP2B6 (gene 1555); assay: LTEA_HepaRG_CYP2B6: Life Technologies and Expression Analysis (LTEA) Assay for Cytochrome P450 (CYP2B6) using HepaRG (AID 2283481)
How it was run: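 Differentiated HepaRG cells, serum-free induction medium, exposed 48 h in duplicate to 8-point half-log concentrations from 100 uM in 0.5% DMSO. CYP2B6 mRNA by qRT-PCR, normalized to ACTB, GAPDH, POLR2A; bidirectional fit versus DMSO.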

Measured: AC50

Caspase-3 (Homo sapiens), sequence (P42574 whole entry, looked up): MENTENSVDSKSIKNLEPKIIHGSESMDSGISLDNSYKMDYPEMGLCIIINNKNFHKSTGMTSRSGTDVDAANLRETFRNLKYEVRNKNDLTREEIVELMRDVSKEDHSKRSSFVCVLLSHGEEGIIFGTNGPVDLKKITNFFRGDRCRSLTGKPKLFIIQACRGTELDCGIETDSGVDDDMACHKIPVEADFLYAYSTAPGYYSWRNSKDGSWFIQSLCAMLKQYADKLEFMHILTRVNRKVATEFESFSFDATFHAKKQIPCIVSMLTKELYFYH
Apoptosis regulator Bcl-2 (Homo sapiens), sequence (P10415 whole entry, looked up): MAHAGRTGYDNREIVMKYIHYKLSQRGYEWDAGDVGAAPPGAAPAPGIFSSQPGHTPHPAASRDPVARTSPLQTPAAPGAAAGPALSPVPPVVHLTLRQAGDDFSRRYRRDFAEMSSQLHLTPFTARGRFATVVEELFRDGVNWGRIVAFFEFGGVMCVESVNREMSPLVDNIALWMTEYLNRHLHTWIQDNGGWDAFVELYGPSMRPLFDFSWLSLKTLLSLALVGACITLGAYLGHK
Broad substrate specificity ATP-binding cassette transporter ABCG2 (Homo sapiens), sequence (Q9UNQ0 whole entry, looked up): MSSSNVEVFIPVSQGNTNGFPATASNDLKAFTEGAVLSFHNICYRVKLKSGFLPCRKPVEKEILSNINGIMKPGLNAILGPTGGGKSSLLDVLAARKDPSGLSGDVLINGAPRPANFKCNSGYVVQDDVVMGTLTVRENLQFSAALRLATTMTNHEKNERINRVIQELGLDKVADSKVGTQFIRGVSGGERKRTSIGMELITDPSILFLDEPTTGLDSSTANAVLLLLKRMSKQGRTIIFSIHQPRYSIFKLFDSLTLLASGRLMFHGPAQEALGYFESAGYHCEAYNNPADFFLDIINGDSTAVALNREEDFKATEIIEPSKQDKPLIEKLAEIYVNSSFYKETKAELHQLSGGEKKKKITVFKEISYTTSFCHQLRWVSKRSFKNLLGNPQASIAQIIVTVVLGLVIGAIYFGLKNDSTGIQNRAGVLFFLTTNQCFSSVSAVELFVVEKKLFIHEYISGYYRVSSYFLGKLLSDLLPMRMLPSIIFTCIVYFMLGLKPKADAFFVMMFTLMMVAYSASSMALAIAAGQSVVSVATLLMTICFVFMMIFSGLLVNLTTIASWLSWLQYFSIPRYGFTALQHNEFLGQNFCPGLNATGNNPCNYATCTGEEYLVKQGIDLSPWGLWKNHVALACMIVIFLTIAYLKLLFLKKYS

CNC(=O)ON=C(SC)C(=O)N(C)C
active: [18] 369 nM
inactive: all other assays above

CCOP(=O)(SC(C)CC)N1CCSC1=O (stereo not drawn)
active: [2] 27100 nM | [19] 2560 nM
inactive: all other assays above
